Screening results deposited in PubChem by National Center for Advancing Translational Sciences (NCATS).
KDM5B inh = inhibitors of human KDM5B histone demethylase. KDM5B demethylase, FDH-coupled NADH fluorescence (FDH is formaldehyde dehydrogenase). Potency, µM (top dose mostly 57.7 µM), actives largely listed as inhibitors. actives 2.6% (n = 220,000). AID 1347165; active means well fitted inhibition curve with a large enough effect; further: nearly all actives have a fitted effect of over 70% in size
Target sequence (Q9UGL1 whole entry, looked up): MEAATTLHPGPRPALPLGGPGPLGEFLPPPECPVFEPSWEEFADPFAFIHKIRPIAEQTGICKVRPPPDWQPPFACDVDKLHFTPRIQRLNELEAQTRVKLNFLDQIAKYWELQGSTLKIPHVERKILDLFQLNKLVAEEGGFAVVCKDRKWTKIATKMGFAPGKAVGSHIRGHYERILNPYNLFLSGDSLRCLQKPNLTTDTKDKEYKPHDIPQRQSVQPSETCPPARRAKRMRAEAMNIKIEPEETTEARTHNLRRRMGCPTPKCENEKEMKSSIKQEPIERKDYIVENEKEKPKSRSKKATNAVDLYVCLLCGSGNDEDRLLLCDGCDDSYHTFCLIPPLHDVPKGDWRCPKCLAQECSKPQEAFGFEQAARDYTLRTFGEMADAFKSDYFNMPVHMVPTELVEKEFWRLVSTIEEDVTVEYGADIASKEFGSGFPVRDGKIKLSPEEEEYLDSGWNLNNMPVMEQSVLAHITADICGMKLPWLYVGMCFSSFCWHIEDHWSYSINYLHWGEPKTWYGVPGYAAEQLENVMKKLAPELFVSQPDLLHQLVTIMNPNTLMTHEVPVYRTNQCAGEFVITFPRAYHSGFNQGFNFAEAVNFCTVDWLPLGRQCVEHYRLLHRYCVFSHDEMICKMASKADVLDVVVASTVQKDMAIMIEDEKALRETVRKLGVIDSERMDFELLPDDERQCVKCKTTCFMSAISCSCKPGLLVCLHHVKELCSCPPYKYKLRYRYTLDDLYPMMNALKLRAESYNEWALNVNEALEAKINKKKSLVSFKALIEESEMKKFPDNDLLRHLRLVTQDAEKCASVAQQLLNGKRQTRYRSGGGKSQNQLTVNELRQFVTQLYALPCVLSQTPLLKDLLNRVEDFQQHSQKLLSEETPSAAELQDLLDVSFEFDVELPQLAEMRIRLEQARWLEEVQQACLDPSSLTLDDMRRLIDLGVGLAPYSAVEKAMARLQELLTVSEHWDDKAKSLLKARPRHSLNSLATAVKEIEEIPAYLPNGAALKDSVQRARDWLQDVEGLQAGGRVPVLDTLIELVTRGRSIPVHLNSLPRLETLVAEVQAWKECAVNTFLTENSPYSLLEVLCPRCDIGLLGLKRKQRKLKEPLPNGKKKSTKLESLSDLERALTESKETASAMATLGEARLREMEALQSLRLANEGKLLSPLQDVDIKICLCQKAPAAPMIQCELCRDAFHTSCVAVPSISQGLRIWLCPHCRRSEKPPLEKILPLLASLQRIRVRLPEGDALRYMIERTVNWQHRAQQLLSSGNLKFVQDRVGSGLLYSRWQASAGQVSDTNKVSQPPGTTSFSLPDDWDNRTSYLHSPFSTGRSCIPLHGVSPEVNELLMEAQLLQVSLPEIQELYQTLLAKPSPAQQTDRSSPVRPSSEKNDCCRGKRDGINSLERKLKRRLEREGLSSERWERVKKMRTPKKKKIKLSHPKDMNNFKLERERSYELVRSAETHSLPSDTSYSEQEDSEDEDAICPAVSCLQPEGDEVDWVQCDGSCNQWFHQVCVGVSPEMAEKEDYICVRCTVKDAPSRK
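qHTS format, multiple compound concentrations. Buffer 50 mM HEPES pH 7.5/0.01% Tween-20; 200 nM KDM5BΔAP final; 10 min compound preincubation; substrate-mix levels 12.5 µM peptide, 25 µM α-KG, 0.25 mM NAD⁺; 30 min RT; ΔRFU.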
A number is an active result; n = inactive. The entries come from a sample that favours hits as a whole.

SMILES | KDM5B inh
COc1cc(C2CC(=O)Nc3nc(C)[nH]c(=O)c32)ccc1OCc1ccccc1Cl (centres undefined) | n
Fc1ccc(N2CCN(Cc3ncc(-c4ccccc4)o3)CC2)cc1 | n
COc1cc(F)ccc1-c1ccc(=O)n(Cc2cccc(F)c2)n1 | n
COCCN1CCOc2nc(-c3cc(F)cc(OC)c3)ncc2C1=O | 32µM
CNc1ccc(OC2CCN(C(=O)CCc3nc4ccccc4[nH]3)C2)nc1 (centres undefined) | 28µM
CC1(COCC2CC2)COc2ccc(C(=O)NCc3ccccc3)cc2N1 (centres undefined) | 35µM
COc1cc(F)ccc1-c1ccnc2nc(C3CCCO3)nn12 (centres undefined) | 28µM
Cc1cccc(Nc2nc(N)c(C(=O)c3ccccc3Cl)s2)c1 | n
O=S(=O)(c1ccc(-c2nc3ccccc3s2)cc1)N1CCCCCC1 | n
COc1ccc(C(=O)N2CCCn3nc(C)c(-c4ccccc4C(C)C)c32)cc1 | n
CC(=O)c1ccccc1NC(=O)Cn1cnc2cc(Cl)ccc2c1=O | n
CCn1c(SC(C)C(=O)Nc2ccnn2C(C)C)nnc1C1CC1 (centres undefined) | n
CCCCC(=O)Nc1ccc(OCC)c2ncccc12 | n
O=C(Cc1cccc(F)c1)NCC1COc2ncncc2C(=O)N1Cc1ccccc1 (centres undefined) | 28µM
Cc1cccc(NC(=O)c2ccccc2NC(=O)c2nc(-c3ccccc3)oc2C)c1 | n
CC(C)(C)C(=O)/C(C#N)=C/c1ccc(OCc2ccc(Cl)cc2Cl)cc1 | n
CCOc1ccc(-c2cc3c(=O)n(CCNC(=O)c4ccc(OC)c(F)c4)ccn3n2)cc1 | n
CC(=O)Nc1cccc(-c2cc(C(=O)NCc3c(C)cc(C)[nH]c3=O)c3c(c2)N(C(C)C)CCO3)c1 | 28µM
O=C(NC1CCCN(c2nc3ncccc3o2)C1)c1ccccc1F (centres undefined) | n
OC(c1cc2n(n1)CCN(Cc1cc(C3CC3)on1)C2)C1CC1 (centres undefined) | n
COc1cc(C(=O)OCc2cc(=O)n3nc(C4CCCCC4)sc3n2)cc(OC)c1OC | n
COc1ccccc1Nc1ncc2c(n1)CN(C(=O)c1cc3ccccc3n1C)CCN2 | 40µM
CC(C)(C)NC(=O)c1cccc(NC(=O)c2cccnc2)c1 | n
COc1ccc2[nH]cc(CCNC(=O)C3CC(=O)N(c4n[nH]c5cccc(F)c45)C3)c2c1 (centres undefined) | 22µM
CC(OC(=O)Cc1nn(C)c(=O)c2ccccc12)C(=O)NCc1ccccc1 (centres undefined) | n
SMILES | KDM5B inh
COCCNC(=O)C[C@@H]1c2nc(NC(=O)c3ccc(F)cc3)sc2C[C@@H]2[C@](C)(CO)[C@H](O)CC[C@]21C | n
COC(=O)c1sc2ccccc2c1S(=O)(=O)N1CCN(c2cc(Cl)ccc2C)CC1 | n
NC(=O)c1cccnc1N1CCOC(CC(c2ccccc2)c2ccccc2)C1 (centres undefined) | n
CCCCCOc1ccc(/C=C2\CCc3ccccc3C2=O)cc1 | n
CC(NC(=O)c1cccs1)C1CC2CCC1C2 (centres undefined) | n
C=CCn1c(=O)c2c(nc(-n3nc(C)c(C)c3C)n2CC)n(C)c1=O | n
COc1cc(C#N)ccc1OCc1cc(C#N)ccc1F | n
O=C(CCc1ncc(-c2ccc(F)cc2)o1)NCc1cccc(Cl)c1 | n
COc1cccc(CN2CCCC(O)(CNC3CCCCCCC3)C2=O)c1 (centres undefined) | n
CN(C)c1ccc(C(=O)N2CCN(S(C)(=O)=O)[C@H](C(=O)N[C@H](Cc3c[nH]c4ccccc34)C(N)=O)C2)cc1 | n
Cc1noc2c(-c3cccnc3N3CCOCC3)cc(-c3ccccc3)nc12 | 35.5µM
CN(C)C(=O)C1CC1c1ccc(Br)cc1 (centres undefined) | n
COc1ccccc1-c1nnc2n1C(C(=O)NCCc1ccc(Cl)cc1)CC2 (centres undefined) | n
CCCN1CCN(c2ccc(-c3nc(C)no3)cn2)CC1 | n
C[S+](=O)([O-])N1CC2ON=C(C(=O)NCc3cccnc3)C2C1 (centres undefined) | n
COc1cccc(N2CCN(C(=O)C3CCCN(c4cnc5nccnc5c4)C3)CC2)c1 (centres undefined) | n
O=C(NCCCN1CCOCC1)c1ccc2c(=O)n(Cc3ccccc3)c(=S)[nH]c2c1 | n
CCCCN(C)C(=O)C1CCCN(c2ncnc3onc(C)c23)C1 (centres undefined) | n
COC(=O)CCN(C)Cc1sccc1C | n
Cc1ccc(NC(=O)CCl)cc1C | n
Cc1cccc(C(=O)NC2CCN(c3cc(-c4ccccc4)[nH]n3)CC2)c1 | n
COC(=O)CC(N)c1ccc(C)cc1C (centres undefined) | n
COc1ccc2cc(C(=O)N3CC4CC(C3)[C@H]3CCCC(=O)N3C4)[nH]c2c1 (some centres undefined) | n
O=C(CN1CCN(C(=O)CCNS(=O)(=O)c2ccc3ccccc3c2)CC1)Nc1cccc(F)c1 | n
Cc1ccc(C(=O)/C=C/N2CCCCC2)cc1 | n
SMILES | KDM5B inh
CC(=O)N1Cc2ccccc2OC2(CCN(C(=O)NC(C)C)CC2)C1 | n
Cc1cc2cc(C(=O)O)ccc2o1 | n
O=C(N[C@@H]1CCC[C@@H]1C(=O)NCCc1ccccc1)c1ccncc1 | n
CCc1noc(-c2ccn3c(CNC(=O)c4c(F)cccc4F)nnc3c2)n1 | n
O=C1CC(c2noc(-c3cccc(F)c3)n2)CN1C1CCCCC1 (centres undefined) | n
O=C(/C=C/c1cccc([N+](=O)[O-])c1)OCCCC(=O)c1ccc(F)cc1 | n
CCN(CC)CCNc1nc(C)c2c(c1C#N)CCCC2 | n
S=C(NCc1ccccc1)N/N=C/c1c2ccccc2c(Cl)c2ccccc12 | n
Cc1nc(CCNC(=O)CC2COc3ccc(C(=O)N(C)C)cc3N2C)no1 (centres undefined) | n
O=Cc1ccc(-c2cccc(Cl)c2)cc1 | 32µM
CCc1nc2c(c(-c3ccc(Cl)cc3)n1)CCN(Cc1cccnc1)CC2 | n
COc1ccccc1CNC(=O)C1CC(=O)N(c2n[nH]c3ccccc23)C1 (centres undefined) | n
CN1[C@@H](CCC(=O)NCc2ccco2)CNC(=O)[C@H]2NCC[C@H]21 | n
CC(C(=O)Nc1cccc(Cl)c1)N(C)Cc1c(F)cccc1Cl (centres undefined) | n
O=C1Cc2cc(S(=O)(=O)N3CCN(C(=O)Nc4ccccc4F)CC3)ccc2N1 | n
O=C(O)Cc1cc(Cl)c2c(c1)OCCCO2 | n
CCc1ccc(CNC(=O)Cn2nc(C)c3sc(C(C)C)nc3c2=O)cc1 | n
COc1ccc(-c2cn(C)c(=O)n3cc(CN4CCNC(=O)C4)nc23)cc1 | 28µM
Cc1cc(CNC(=O)c2cc(-c3ccccc3)cc3c2OCCN3C)no1 | 40µM
Cc1ccc2c(COC(=O)CCCN=C3NS(=O)(=O)c4ccccc43)cc(=O)oc2c1C | n
NC(=O)COc1ccc(C(=O)N[C@@H]2CN(Cc3ccccn3)CCC[C@H]2O)cc1 | 32µM
CC(C)c1nc(C#N)c(NCC(c2ccccc2Cl)N2CCOCC2)o1 (centres undefined) | n
CN(C)c1nc2c(c(=O)n(C)c(=O)n2C)n1CCc1ccccc1 | n
C#CCNC(=O)c1cc(-c2ccccc2OC)c2cnn(C)c2n1 | 89µM
